The antibiotic and cytotoxicity screens of Wong et al. (2023)
Hit rate of the full screen: of about 39,000 compounds, about 3,300 (8.5%) were called active. The sample holds actives, similar compounds and a random draw of the others, so the mix is not that of the screen.

Each compound was assayed on HepG2 (assay: cytotoxicity call (relative viability < 0.9)). Conditions: 10 µM.

SMILES | cytotoxicity call
Cc1noc(C)c1S(=O)(=O)Nc1ccc2c(c1)C(=O)N([C@@H](C)CO)C[C@@H](C)[C@@H](CN(C)C(=O)Nc1cccc3ccccc13)OCCCC[C@@H](C)O2 | active
Cc1cc(C(=O)Nc2cccc3c2O[C@H](CN(C)Cc2ccc(C(=O)O)cc2)[C@H](C)CN([C@H](C)CO)C3=O)n(C)n1 | inactive
NC[C@@](O)(c1ccc(Cl)cc1)c1ccc(-c2cn[nH]c2)cc1 | active
C[C@H](CO)N1C[C@H](C)[C@H](CN(C)Cc2ccc(F)cc2)Oc2cc(C#CCN(C)C)ccc2S1(=O)=O | active
NCC[C@H]1CC[C@H](NC(=O)C2CCCCC2)[C@@H](CO)O1 | inactive
Nc1ncnc2c1ncn2C1OC(CO)C(O)C1O (configuration not stated) | inactive
C[C@@H]1CN([C@H](C)CO)C(=O)c2cc(NC(=O)Nc3ccc(C(F)(F)F)cc3)ccc2O[C@H]1CN(C)C(=O)Nc1ccc2c(c1)OCO2 | inactive
C[C@@H]1CN([C@@H](C)CO)C(=O)c2cc(NC(=O)Nc3cccc4ccccc34)ccc2O[C@@H]1CN(C)Cc1ccc(C(F)(F)F)cc1 | active
CC1CC(OC(=O)C(O)c2ccccc2)CC(C)(C)C1 (configuration not stated) | inactive
CCS(=O)(=O)NCC[C@H]1CC[C@H](NC(=O)C2CCOCC2)[C@@H](CO)O1 | inactive
C[C@@H]1CN([C@@H](C)CO)C(=O)c2cc(NC(=O)c3ccccc3)ccc2O[C@@H](C)CCCCO[C@H]1CN(C)Cc1ccc(C(F)(F)F)cc1 | active
COCC(=O)N1CC[C@]2(CC1)CN(Cc1cccc(c1)OC)[C@@H](CO)c1c2c2ccc(cc2n1C)OC | inactive
C[C@H]1CN([C@@H](C)CO)C(=O)Cc2cc(NC(=O)Nc3ccc4c(c3)OCO4)ccc2O[C@@H]1CN(C)S(C)(=O)=O | inactive
COc1ccc(CN(C)C[C@@H]2OCCCC[C@@H](C)Oc3ccc(NS(=O)(=O)c4ccc(OC)cc4)cc3C(=O)N([C@@H](C)CO)C[C@H]2C)cc1 | inactive
COc1ccc(S(=O)(=O)N(C)C[C@H]2OCc3cnnn3CCCC(=O)N([C@H](C)CO)C[C@H]2C)cc1 | inactive
COc1cccc(NC(=O)N[C@@H]2C=C[C@@H](CC(=O)N3CCOCC3)O[C@@H]2CO)c1 | inactive
C[C@H]1CN([C@@H](C)CO)C(=O)c2cccc(NC(=O)C3CCCCC3)c2O[C@@H]1CN(C)Cc1ccc(Oc2ccccc2)cc1 | inactive
COc1ccc(CN(C)C[C@@H]2OCCCC[C@@H](C)Oc3ccc(NC(=O)c4ccncc4)cc3C(=O)N([C@@H](C)CO)C[C@H]2C)cc1 | inactive
C[C@@H]1CCCCO[C@H](CN(C)S(=O)(=O)c2ccc(Cl)cc2)[C@@H](C)CN([C@H](C)CO)C(=O)c2cc(NS(=O)(=O)c3ccc(Cl)cc3)ccc2O1 | inactive
C[C@@H]1CN([C@H](C)CO)C(=O)c2cc(NC(=O)CCCN(C)C)ccc2O[C@@H]1CN(C)C(=O)Nc1ccc2c(c1)OCO2 | inactive

SMILES | cytotoxicity call
COCCNC(=O)C[C@H]1CC[C@@H]2[C@H](COC[C@H](O)CN2C(=O)Nc2ccccc2OC)O1 | active
C[C@H]1CN([C@@H](C)CO)C(=O)Cc2cc(NC(=O)CCCCCC(=O)Nc3ccccc3N)ccc2O[C@H]1CN(C)Cc1ccc(Oc2ccccc2)cc1 | inactive
CC(CCC(=O)O)C1CCC2C3CCC4CCCCC4(C)C3CCC12C (configuration not stated) | inactive
C[C@H]1CN([C@@H](C)CO)S(=O)(=O)c2ccc(C#Cc3ccccc3)cc2O[C@@H]1CN(C)C(=O)c1ccccn1 | inactive
Cc1ccc(S(=O)(=O)N[C@@H](Cc2ccccc2)C(=O)NCCn2cc(-c3ccc(C(=O)NO)s3)nn2)cc1 | inactive
O=c1[nH]nc(N2CCOCC2)c(=O)[nH]1 | inactive
Cc1ccc(S(=O)(=O)N(C)C[C@@H]2Oc3ccc(NS(=O)(=O)c4ccc(F)cc4)cc3C(=O)N([C@@H](C)CO)C[C@H]2C)cc1 | inactive
COc1ccc(NC(=O)Nc2ccc3c(c2)C(=O)N([C@H](C)CO)C[C@H](C)[C@H](CN(C)Cc2ccc(C(F)(F)F)cc2)O3)cc1 | inactive
COc1cc(OC)c(S(=O)(=O)N(C)Cc2ccccc2)cc1S(=O)(=O)N(C)Cc1ccccc1 | inactive
C[S+](CC[C@H](N)C(=O)O)C[C@H]1O[C@@H](n2cnc3c(N)ncnc32)[C@H](O)[C@@H]1O (some centres not stated) | inactive
C[C@H]1CCCCO[C@@H](CN(C)C(=O)NC2CCCCC2)[C@@H](C)CN([C@@H](C)CO)C(=O)c2cc(NS(=O)(=O)c3cccs3)ccc2O1 | inactive
Cc1ccc(S(=O)(=O)Nc2ccc3c(c2)C(=O)N([C@H](C)CO)C[C@H](C)[C@@H](CN(C)Cc2ccc4c(c2)OCO4)OCCCC[C@@H](C)O3)cc1 | inactive
Cc1ccc(S(=O)(=O)Nc2ccc3c(c2)C(=O)N([C@@H](C)CO)C[C@H](C)[C@@H](CN(C)C(=O)Nc2cccc4ccccc24)O3)cc1 | inactive
COc1ccc([C@@H]([C@H](Cc2ccccc2)OC(C)=O)N2C[C@@H]3[C@H]([C@@H]2Cc2ccccc2)N(C)O[C@@]3(O)[C@@H](O)c2ccccc2)cc1 | inactive
C[C@@H]1CN([C@@H](C)CO)C(=O)c2cc(C#CCN(C)C)cnc2O[C@H]1CN(C)Cc1cccc(C(=O)O)c1 | inactive
C[C@H](CO)N1C[C@H](C)[C@H](CN(C)C(=O)Nc2ccc(F)cc2)Oc2ccc(NS(C)(=O)=O)cc2CC1=O | inactive
CCOC(=O)[C@H]1C/C=C/C[C@H](C(=O)OCC)C(=O)O[C@H]2[C@@H](OC)O[C@H](CO)[C@@H](OC(=O)Nc3ccc(Br)cc3)[C@@H]2OC1=O | active
C[C@@H]1CN([C@@H](C)CO)C(=O)c2cccc(NC(=O)C3CCCCC3)c2O[C@H]1CN(C)Cc1ccc(C(=O)Nc2ccccc2N)cc1 | inactive
CCc1nnc(SCC(=O)OC)[nH]1 | inactive
C[C@H](CO)N1C[C@H](C)[C@@H](CN(C)C(=O)NC2CCCCC2)OCCCC[C@H](C)Oc2ccc(NS(=O)(=O)c3ccc(F)cc3)cc2C1=O | inactive

SMILES | cytotoxicity call
C[C@@H]1CN([C@H](C)CO)S(=O)(=O)c2ccc(-c3cccc(F)c3)cc2O[C@H]1CN(C)S(C)(=O)=O | inactive
C=CCOC(=O)[C@@H]1[C@H]2C(=O)O[C@H](c3ccccc3)[C@H](c3ccccc3)N2[C@H](c2ccc(OCCOC(=O)[C@@H]3C[C@@H]4C(=O)N[C@@H](CC(C)C)C(=O)N4[C@@H]3c3ccc(O)cc3)cc2)[C@@]12C(=O)Nc1ccc(I)cc12 | inactive
CC(C)C[C@H](NC(=O)CNC(=O)c1cc(Cl)ccc1Cl)B1OC(=O)C[C@](CC(=O)O)(C(=O)O)O1 | active
C[C@@H]1CCCCO[C@H](CN(C)C(=O)c2ccccc2)[C@@H](C)CN([C@H](C)CO)C(=O)c2cc(NC(=O)Nc3ccccc3)ccc2O1 | inactive
C[C@@H]1CN([C@H](C)CO)C(=O)Cc2cc(NC(=O)Cc3ccccc3)ccc2O[C@H]1CN(C)Cc1ccc(Cl)c(Cl)c1 | inactive
C[C@H](CO)N1C[C@H](C)[C@@H](CN(C)CC2CCCCC2)Oc2ccc(NC(=O)Cc3cn(C)c4ccccc34)cc2CC1=O | inactive
COc1ccc([Si](C)(C)[C@H]2[C@H](CCn3cc(CCO)nn3)O[C@@]3(C(=O)N(C)c4ccccc43)[C@@H]2C)cc1 | inactive
C[C@H](CO)N1C[C@H](C)[C@H](CN(C)Cc2ccncc2)Oc2ccc(NS(=O)(=O)c3ccccc3)cc2C1=O | inactive
C[C@H](CO)N1C[C@H](C)[C@H](CN(C)S(C)(=O)=O)Oc2ccc(NC(=O)CCN3CCOCC3)cc2CC1=O | inactive
C[C@H](C(=O)N(C)C[C@H]1OCc2ccccc2-c2c(n(C)c3ccccc23)C(=O)N([C@@H](C)CO)C[C@H]1C)c1ccccc1 | inactive
CNC(=O)C[C@H]1CC[C@H]2[C@@H](COC[C@@H](O)CN2C(=O)c2ccccn2)O1 | inactive
C[C@@H]1CN([C@H](C)CO)C(=O)Cc2cc(NS(=O)(=O)c3ccc(Cl)cc3)ccc2O[C@@H]1CN(C)C | inactive
CC(C)Cn1cnc2ccccc21 | inactive
Cc1noc(C)c1NC(=O)Nc1ccc2c(c1)C(=O)N([C@H](C)CO)C[C@H](C)[C@@H](CN(C)S(=O)(=O)c1ccccc1)OCCCC[C@@H](C)O2 | inactive
CCCCCCCCCCCCC[N+](C)(C)Cc1ccccc1 | active
COc1ccc2c3c([nH]c2c1)[C@H](CO)N(C[C@]13CCN(CC1)Cc1ccc(cc1)F)C(=O)Nc1ccc(cc1)F | active
C[C@H]1CCCCO[C@H](CN(C)C(=O)Cc2ccccc2)[C@@H](C)CN([C@@H](C)CO)C(=O)c2cc(NC(=O)C3CCCCC3)ccc2O1 | inactive
CCS(=O)(=O)Nc1ccc2c(c1)C(=O)N(C)C[C@H](OC)[C@@H](C)CN(C(=O)c1ccc3c(c1)OCO3)[C@@H](C)CO2 | inactive
